According to PubChem BioAssay:
Unmarked numbers belong to inactive results. For some of these results: Entries with a potency or affinity are not part of this list. Calls of active or inactive are those of the source. Unless noted, the rule behind the calls is not given here.

Tests used:
[1] = antimalarial activity against Dd2 strain (AID 2302;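 active = growth inhibition above 50% at the single 2 µM test dose, taken to imply half-maximal potency below 2 µM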;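 note: 0% = DMSO untreated growth and 100% = chloroquine plus artemisinin killed control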); conditions: P. falciparum Dd2 in RBCs, LDH growth readout, 72 h; at 2 µM; active compounds read high
[2] = human hepatoma cell viability loss – ATP luminescence, cytotoxicity control for P. falciparum antimalarial project, primary screen (AID 2303;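 active = inhibition above 50%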;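 note: 0% = DMSO wells and 100% = digitonin-killed cells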); conditions: HepG2 viability, 24-48 h, at 10 µM, active compounds read high
[3] = target: L-lactate dehydrogenase (Plasmodium falciparum (isolate CDC / Honduras)) (UniProt Q27743); test: PfLDH activity inhibition – cell lysate, 3D7 strain, counter-screen for P. falciparum growth inhibition project (AID 2304);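 note: 0% = vehicle and 100% = reference inhibitor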; conditions: P. falciparum 3D7 crude extract, LDH APAD/NBT absorbance; at 2 µM; active compounds read high
[4] = inhibition of 3D7 malaria parasite growth – strain 3D7 (AID 2306);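 note: 0% = DMSO wells and 100% = chloroquine plus artemisinin control wells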; conditions: P. falciparum 3D7 erythrocytic growth, LDH absorbance, 72 h; at 2 µM; active compounds read high
[5] = target: Calcium-dependent protein kinase 1 (Plasmodium falciparum (isolate 3D7)) (UniProt P62344); test: PfCDPK1 kinase inhibitors, biochemical, TCAMS library (AID 1159585; cut-off not given, nearly all actives have IC50 up to about 0.98 µM;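 note: inhibitors leave more ATP so luminescence rises with inhibition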); conditions: recombinant PfCDPK1, Kinase-Glo ATP depletion luminescence
[6] = target: Plasmodium falciparum protein kinase 6 (PK6, PF3D7_1337100) (UniProt Q8IDW1); test: PfPK6 kinase inhibitors, biochemical, TCAMS library (AID 1159586); conditions: recombinant PfPK6, Kinase-Glo ATP depletion luminescence
[7] = target: Protein kinase 7 (PK7), Plasmodium falciparum 3D7 (PF3D7_0213400) (UniProt Q7YTF7); test: inhibition of Plasmodium PK7 catalytic activity – biochemical, TCAMS antimalarial set, Kinase-Glo luminescence (AID 1159587); conditions: recombinant PfPK7, Kinase-Glo ATP depletion luminescence
[8] = target: Calcium-dependent protein kinase 4 (Plasmodium falciparum (isolate 3D7)) (UniProt Q8IBS5); test: PfCDPK4 kinase inhibitors, biochemical, TCAMS library (AID 1159588; cut-off not given, nearly all actives have IC50 up to about 0.91 µM); conditions: recombinant PfCDPK4, Kinase-Glo ATP depletion luminescence
Calcium-dependent protein kinase 4 (Plasmodium falciparum (isolate 3D7)), sequence (Q8IBS5 whole entry, looked up): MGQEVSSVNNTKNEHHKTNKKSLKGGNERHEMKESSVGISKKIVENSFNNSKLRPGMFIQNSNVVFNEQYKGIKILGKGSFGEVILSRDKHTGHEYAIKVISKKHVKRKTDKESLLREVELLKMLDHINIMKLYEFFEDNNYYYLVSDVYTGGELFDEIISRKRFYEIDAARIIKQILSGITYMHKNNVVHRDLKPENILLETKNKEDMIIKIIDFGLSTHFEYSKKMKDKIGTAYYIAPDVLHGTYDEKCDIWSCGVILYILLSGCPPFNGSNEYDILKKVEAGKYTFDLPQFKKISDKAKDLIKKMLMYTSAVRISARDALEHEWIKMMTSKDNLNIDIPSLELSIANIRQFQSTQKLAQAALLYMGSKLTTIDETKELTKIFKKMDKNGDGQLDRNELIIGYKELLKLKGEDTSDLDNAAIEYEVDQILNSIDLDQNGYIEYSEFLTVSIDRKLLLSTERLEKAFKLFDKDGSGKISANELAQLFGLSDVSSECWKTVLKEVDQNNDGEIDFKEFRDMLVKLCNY

Calcium-dependent protein kinase 1 (Plasmodium falciparum (isolate 3D7)), sequence (P62344 whole entry, looked up): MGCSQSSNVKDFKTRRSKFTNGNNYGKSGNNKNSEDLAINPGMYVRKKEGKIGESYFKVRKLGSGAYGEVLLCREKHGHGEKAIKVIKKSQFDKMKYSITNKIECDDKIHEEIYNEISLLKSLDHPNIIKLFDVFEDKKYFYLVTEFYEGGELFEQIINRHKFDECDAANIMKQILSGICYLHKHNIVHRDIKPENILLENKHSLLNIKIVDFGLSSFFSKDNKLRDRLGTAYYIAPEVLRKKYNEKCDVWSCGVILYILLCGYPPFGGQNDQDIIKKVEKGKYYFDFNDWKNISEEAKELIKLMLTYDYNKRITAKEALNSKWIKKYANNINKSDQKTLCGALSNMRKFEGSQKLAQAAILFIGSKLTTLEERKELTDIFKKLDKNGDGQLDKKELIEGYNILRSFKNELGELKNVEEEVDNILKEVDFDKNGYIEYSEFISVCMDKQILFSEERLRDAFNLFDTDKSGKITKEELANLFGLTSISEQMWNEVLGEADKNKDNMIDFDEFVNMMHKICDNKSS
Protein kinase 7 (PK7), Plasmodium falciparum 3D7 (PF3D7_0213400), sequence (Q7YTF7 1-343): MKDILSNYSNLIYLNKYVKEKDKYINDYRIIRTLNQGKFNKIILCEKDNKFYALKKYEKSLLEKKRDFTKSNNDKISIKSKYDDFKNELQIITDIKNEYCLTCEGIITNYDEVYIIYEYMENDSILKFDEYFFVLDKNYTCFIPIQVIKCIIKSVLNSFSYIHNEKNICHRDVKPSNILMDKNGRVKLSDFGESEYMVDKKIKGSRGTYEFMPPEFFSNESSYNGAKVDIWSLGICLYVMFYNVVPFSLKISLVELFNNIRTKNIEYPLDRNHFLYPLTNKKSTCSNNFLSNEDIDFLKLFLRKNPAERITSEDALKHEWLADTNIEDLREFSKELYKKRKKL
Plasmodium falciparum protein kinase 6 (PK6, PF3D7_1337100), sequence (Q8IDW1 1-305): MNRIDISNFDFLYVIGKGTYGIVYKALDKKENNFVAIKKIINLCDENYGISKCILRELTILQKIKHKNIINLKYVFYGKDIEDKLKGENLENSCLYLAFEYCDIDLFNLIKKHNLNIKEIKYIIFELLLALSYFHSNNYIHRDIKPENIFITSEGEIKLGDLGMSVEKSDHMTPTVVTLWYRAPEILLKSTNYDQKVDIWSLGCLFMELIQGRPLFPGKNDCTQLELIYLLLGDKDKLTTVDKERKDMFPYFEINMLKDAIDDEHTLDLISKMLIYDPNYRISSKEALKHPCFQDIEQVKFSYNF
L-lactate dehydrogenase (Plasmodium falciparum (isolate CDC / Honduras)), sequence (Q27743 whole entry, looked up): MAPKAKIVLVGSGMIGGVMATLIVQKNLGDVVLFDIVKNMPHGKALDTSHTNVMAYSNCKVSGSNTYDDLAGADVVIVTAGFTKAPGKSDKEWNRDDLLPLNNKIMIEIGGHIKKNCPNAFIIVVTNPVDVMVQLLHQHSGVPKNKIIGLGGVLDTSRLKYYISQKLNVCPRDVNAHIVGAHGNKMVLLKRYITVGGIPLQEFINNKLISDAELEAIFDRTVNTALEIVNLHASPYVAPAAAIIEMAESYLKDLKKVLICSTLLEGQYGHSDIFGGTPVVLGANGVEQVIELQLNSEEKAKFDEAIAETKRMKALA

| SMILES | growth inhibition [1] | inhibition [2] | inhibition [3] [%] | growth inhibition [4] | outcome [5] | outcome [6] | outcome [7] | outcome [8] |
| --- | --- | --- | --- | --- | --- | --- | --- | --- |
| CN(Cc1cccc(O)c1)C1CCN(c2cc(NC(=O)c3ccc(F)cc3)ccn2)CC1 | 9% | 24% | -2 | 94% (active) | inactive | inactive | inactive | inactive |
| Fc1ccc2nc(-c3ccc(-c4ccc(CN5CCC(CCN6CCCCC6)CC5)cc4)s3)[nH]c2c1 | 101% (active) | 96% (active) | 3 | 101% (active) | inactive | inactive | inactive | inactive |
| C[C@@H]1CN(c2cnn(C/C=C/c3ccc(NC(=O)c4ccc5nonc5c4)cc3)c(=O)c2Cl)C[C@H](C)N1 | 35% | 71% (active) | -3 | 94% (active) | inactive | inactive | inactive | inactive |
| COc1ccc(Nc2nc(NC3CCN(C)CC3)cc(-c3ccc(OC)cc3)n2)cc1 | 51% (active) | 62% (active) | 4 | 100% (active) | inactive | inactive | inactive | inactive |
| CCn1c(SCc2ccc(F)cc2)nc2sc3c(c2c1=O)CCN(C)C3 | 81% (active) | 2% | 3 | 95% (active) | inactive | inactive | inactive | inactive |
| Fc1ccc(C=NNc2ccnc3ccccc23)cc1 | 101% (active) | 21% | 4 | 101% (active) | inactive | inactive | inactive | inactive |
| Cc1ccc(O)cc1Nc1ccnc2ccc(-c3cccc(CN(C)C)c3)cc12 | 99% (active) | -3% | 1 | 101% (active) | inactive | inactive | inactive | inactive |
| COc1cccc(OCC2CCCN(CCCCNC(=O)c3ccc(NC(=O)c4ccc(Cl)cc4)cc3)C2)c1 (stereo not drawn) | 49% | 33% | 7 | 100% (active) | inactive | inactive | inactive | inactive |
| CN1C(=C2SC(=Nc3ccc4ncccc4c3)N(Cc3ccccc3)C2=O)Sc2ccc(Cl)cc21 | 75% (active) | 4% | -2 | 99% (active) | inactive | inactive | inactive | inactive |
| COc1ccc(CCNCCCCCCNCCCc2ccc(Cl)cc2)cc1OC | 2% | 36% | 1 | 96% (active) | inactive | inactive | inactive | inactive |
| CC1(C)N=C(N)N=C(N)N1OCc1ccc2ccccc2c1CON1C(N)=NC(N)=NC1(C)C | 12% | 8% | 1 | 96% (active) | inactive | inactive | inactive | inactive |
| CC(C)(CNCc1cc(Cl)cc(Cl)c1)c1nc(-c2ccc(Cl)c(O)c2)c(-c2ccnc(N)n2)[nH]1 | 2% | 54% (active) | -1 | 92% (active) | inactive | inactive | inactive | inactive |
| O=C(NC1CC1)c1cnc(N2CCC(c3ccccc3)CC2)c(Cl)c1 | 95% (active) | 6% | 0 | 94% (active) | inactive | inactive | inactive | inactive |
| Cc1cc2ncn(-c3nccc(NCc4ccc(F)c(C)c4)n3)c2cc1C | 82% (active) | 10% | -3 | 90% (active) | inactive | inactive | inactive | inactive |
| COc1ccc(-c2onc(C(F)(F)F)c2-c2ccc(Br)cc2)c(O)c1 | 77% (active) | 7% | 4 | 99% (active) | inactive | inactive | inactive | inactive |
| Cc1ccccc1C1CCN(C2CCC(NC(=O)/C=C/c3ccc(C(F)(F)F)cc3)CC2)CC1 (stereo not drawn) | 19% | 64% (active) | -3 | 95% (active) | inactive | inactive | inactive | inactive |
| c1cc(CNCC2CCCO2)cc(-c2cccc(-c3nc4ccccc4[nH]3)c2)c1 (stereo not drawn) | 7% | 15% | 3 | 100% (active) | inactive | inactive | inactive | inactive |
| CCCCNc1cc(C)nc(NCc2ccccc2)n1 | 37% | 23% | 3 | 97% (active) | inactive | inactive | inactive | inactive |
| NC1=NC(Cc2ccccc2)N(c2ccc(Cl)cc2)C(N)=N1 (stereo not drawn) | 4% | 21% | -2 | 93% (active) | inactive | inactive | inactive | inactive |
| N#CC(NC(=O)C=Cc1ccccc1)c1ccccc1 (stereo not drawn) | 3% | 3% | -8 | 95% (active) | inactive | inactive | inactive | inactive |
| FC(F)(F)c1ccc(NC(=S)N2CCC(CCN3CCC(c4c[nH]c5ccccc45)CC3)CC2)cc1 | 37% | 44% | 0 | 98% (active) | inactive | inactive | inactive | inactive |

| SMILES | growth inhibition [1] | inhibition [2] | inhibition [3] [%] | growth inhibition [4] | outcome [5] | outcome [6] | outcome [7] | outcome [8] |
| --- | --- | --- | --- | --- | --- | --- | --- | --- |
| CNC(=O)Cc1ccc(C(=O)Nc2cccc(-c3csc(-c4nc5ccccc5[nH]4)c3)c2)cc1 | 69% (active) | 36% | 4 | 95% (active) | inactive | inactive | inactive | inactive |
| C(=C(c1cccs1)c1cccs1)c1ccc(CNC2CCN(Cc3ccccc3)CC2)cc1 | 21% | 40% | 4 | 98% (active) | inactive | inactive | inactive | inactive |
| Cc1ccc(-c2nc(N3CCN(C(=O)c4ccco4)CC3)c3ccccc3n2)cc1 | 75% (active) | -8% | 3 | 90% (active) | inactive | inactive | inactive | inactive |
| CCC1CN2CCc3c([nH]c4ccccc34)C2CC1CC1=NCCc2c1[nH]c1ccc(OC)cc21 (stereo not drawn) | 68% (active) | 99% (active) | 1 | 101% (active) | inactive | inactive | inactive | inactive |
| COc1ccc2nc3cc(Cl)ccc3c(NCCCO)c2c1 | 100% (active) | 32% | -1 | 100% (active) | inactive | inactive | inactive | inactive |
| CC1(C)OC[C@]2(C)[C@@H](CC[C@]3(C)C4=CC(=O)CCC4CC[C@@H]23)O1 (stereo partly drawn) | 95% (active) | -2% | 1 | 97% (active) | inactive | inactive | inactive | inactive |
| Nc1nc(N)c2cc3ccc(OCc4ccccc4)cc3nc2n1 | 75% (active) | 78% (active) | 0 | 100% (active) | inactive | inactive | inactive | inactive |
| COc1ccc2cc(C(C)NC3CCN(c4cccc(NC(=O)c5ccncc5)c4)CC3)ccc2c1 (stereo not drawn) | 6% | 13% | -1 | 91% (active) | inactive | inactive | inactive | inactive |
| C=CCn1c(C)cc(C(=O)COc2ccc(S(=O)(=O)N3CCOCC3)cc2[N+](=O)[O-])c1C | 5% | 0% | 3 | 94% (active) | inactive | inactive | inactive | inactive |
| O=C(/C=C/c1ccc(Cl)c(Cl)c1)NCCCN1CCC(c2c[nH]c3ccccc23)CC1 | 5% | 48% | -4 | 90% (active) | inactive | inactive | inactive | inactive |
| Cc1cc(N(C)C)nc(Nc2ccc(NC(=O)C3CCCCC3)cc2)n1 | 68% (active) | 3% | -1 | 101% (active) | inactive | inactive | inactive | inactive |
| COc1ccc(CNCc2cccc(-c3ccc(-c4nc5ccc(C(F)(F)F)cc5[nH]4)cc3)c2)cc1 | 95% (active) | 23% | 0 | 102% (active) | inactive | inactive | inactive | inactive |
| Cc1cc(C)c2nc(N3CCC(C(=O)NCCCN4CCC(N5CCCCC5)CC4)CC3)sc2c1 | 34% | 99% (active) | -5 | 99% (active) | inactive | inactive | inactive | inactive |
| O=C(/C=C/c1ccc(Cl)c(Cl)c1)NCCCCCN1CCC(c2c[nH]c3ccc(O)cc23)CC1 | 0% | 20% | 3 | 101% (active) | inactive | inactive | inactive | inactive |
| Cc1cc(N(C)C)nc(Nc2ccc(NS(=O)(=O)c3ccccc3)cc2)n1 | 11% | -3% | -1 | 92% (active) | inactive | inactive | inactive | inactive |
| OC1CCCN(Cc2cccc(-c3ccc(-c4nc5ccccc5[nH]4)cc3)c2)C1 (stereo not drawn) | 16% | 25% | -2 | 85% (active) | inactive | inactive | inactive | inactive |
| O=C(CCNc1ccnc(NCCc2ccccc2)n1)Nc1ccccc1 | 19% | 7% | 2 | 89% (active) | inactive | inactive | inactive | inactive |
| CCOC(=O)c1[nH]c(-c2ccc(-c3ccccc3)cc2)nc1N | 2% | -1% | 6 | 98% (active) | inactive | inactive | inactive | inactive |
| CCOc1ccc2c(NN=Cc3ccc(OC)c(OC)c3)cc(C)nc2c1 | 58% (active) | 22% | 2 | 100% (active) | inactive | inactive | inactive | inactive |
| CC(C)CN(C)Cc1ccc(-c2ccc(-c3nc4ccccc4[nH]3)s2)cc1 | 76% (active) | 8% | 2 | 97% (active) | inactive | inactive | inactive | inactive |
